The values that follow come from PubChem BioAssay (NCI).

The panel holds about 83,000 compounds, 20% with a hit somewhere; the sample as a whole holds those more often.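 Method: cells in 96-well plates; compound added at one concentration; 48 h incubation; percent growth measured; values under 10 scored active.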 A number with no mark means an inactive call. Activity calls are given as the source filed them.

Holding throughout (experiment): NCI-60 one-dose screen, 48 h (100 = growth as untreated, 0 = no growth, -100 = all killed)
What all share (settings): 10 µM unless noted

Assay [1] concerns T-47D breast.
For assay [2], the system named is BT-549 breast.
The test system of assay [3] is MDA-MB-435 melanoma.
Assay [4] deals with SW-620 colon.
The test system of assay [5] is MCF7 breast.
Assay [6] concerns HCT-116 colon.
The subject of assay [7] is HCC-2998 colon.
Assay [8] relates to KM12 colon.

Regarding `CCCCNC(=O)c1cc(NCc2cc(O)ccc2O)ccc1O`, the growth is 58.1% in assay [1]; 46.1% in assay [2]; 96.8% in assay [3]; 110% in assay [4]; 67.7% in assay [5]; 86.2% in assay [6]. Also, the growth is 96.4% in assay [7] and 78.4% in assay [8].
With `COc1ccc(-c2c(N)n[nH]c2-c2ccccc2O)cc1OC`, the growth in assay [1] is 70%; in assay [2], -4.52% (active); in assay [3] it was 93.4%; in assay [4], 110%; in assay [5], 96.5%; in assay [6] it was 94.9%. The growth in assay [7] and in assay [8] was 107% throughout.
For `O=C(Nc1ccccc1Cl)OCCN1CCOCC1`, the growth in assay [1] was 101%; in assay [2], 72.2%; in assay [3], 107%; in assay [4], 104%; in assay [5] it was 105%; in assay [6], 73.8%. Also, the growth in assay [7] was 99.6%; in assay [8], 102%.
As to `C=C1C(=O)O[C@H]2[C@H]1CC/C(COC(=O)/C=C\C(=O)NCc1ccc(Cn3c(=O)sn(-c4ccc(OC)cc4)c3=O)cc1)=C\CC[C@@]1(C)O[C@@H]21`, the growth in assay [1] is -51.6% (active); in assay [2] it was -51.8% (active); in assay [3], -65.8% (active); in assay [4], -53.6% (active); in assay [5], -51.4% (active); in assay [6], -65.5% (active). Besides, the growth in assay [7] is -75.7% (active); in assay [8], -64.5% (active).
Turning to `CC(C)N(CCOC(=O)Nc1ccccc1Cl)C(C)C`, the growth in assay [1] was 107%; in assay [2] it was 88.5%; in assay [3], 113%; in assay [4], 103%; in assay [5], 104%; in assay [6], 84.9%. For the same molecule, the growth in assay [7] was 102%; in assay [8], 104%.
Take `O=C(CC12CC3CC(CC(C3)C1)C2)NCCOCCOCCNC(=O)c1cc2c(o1)C(=O)c1ccccc1C2=O`: the growth is -11.8% (active) in assay [1]; -93.7% (active) in assay [2]; -97.7% (active) in assay [3]; -28.4% (active) in assay [4]; -68.4% (active) in assay [5]; -8.18% (active) in assay [6]. In addition, the growth in assay [7] was -86.9% (active); in assay [8] it was -23.9% (active).
For `O=C1C2=C(CCN(Cc3ccccc3)C2)N2CCN=C2N1Cc1ccc(F)cc1F`, the growth is 33.4% in assay [1]; 34.6% in assay [2]; 32.3% in assay [3]; 40.9% in assay [4]; 30.1% in assay [5]; 23.3% in assay [6]. The figures for the growth in assay [7] and in assay [8] were 34.3% and 44.7%, respectively.
For `CC(C)(O)c1cccc(F)c1`, the growth in assay [1] was 140%; in assay [2], 104%; in assay [3], 103%; in assay [4] it was 103%; in assay [5], 98.4%; in assay [6], 93.8%. The growth was 105% in assay [7] and 103% in assay [8].
On to `Nc1ccc(-c2cc3c(Nc4ccc(OCc5cccc(F)c5)c(Cl)c4)ncnc3s2)cc1`, for which the growth is 15.4% in assay [1]; 61.2% in assay [2]; 43.8% in assay [3]; 74.1% in assay [4]; 26.2% in assay [5]; 50.7% in assay [6]. Moreover, the results for the growth in assay [7] and in assay [8] were 38.6% and 24%, respectively.
As for `Fc1ccc(Nc2ccc3cc(OCCCN4CCOCC4)ccc3n2)cc1F`, the growth is 43.5% in assay [1]; 68.6% in assay [2]; 59.9% in assay [3]; 10% in assay [4]; 55.7% in assay [5]; 47.7% in assay [6]. Besides, the growth in assay [7] is 20%; in assay [8] it was 21.3%.
As for `CNC(=O)NCC1OC(n2cnc3c(NC(=O)Nc4ccccc4)ncnc32)C2OC(C)(C)OC12` (stereo not drawn), the growth is 74.7% in assay [1]; 71.7% in assay [2]; 101% in assay [3]; 91.1% in assay [4]; 85.4% in assay [5]; 81.1% in assay [6]. The growth in assay [7] is 95.5%; in assay [8], 89.9%.
Take `Cc1nc(-c2ccccc2)cc2c(O)c(C(=O)N/N=C/c3ccc(N(C)C)cc3)[nH]c(=O)c12`: the growth is 76.5% in assay [1]; 103% in assay [2]; 86.8% in assay [3]; 75% in assay [4]; 64.1% in assay [5]; 57.6% in assay [6]. In addition, the values for the growth in assay [7] and in assay [8] were 95.2% and 82.3%, respectively.
As for `CN1CCC(=C2c3ccccc3C=Cc3ccccc32)CC1`, the growth was 72.6% in assay [1]; 113% in assay [2]; 80.2% in assay [3]; 81.1% in assay [4]; 80.5% in assay [5]; 66.3% in assay [6]. In addition, the growth in assay [7] is 92.5%; in assay [8] it was 94.4%.
Regarding `COc1cc(/C=C/C(=O)c2cccc(-n3cc(-c4ccc(Cl)cc4)[nH]c3=O)c2)cc(OC)c1OC`, the growth in assay [1] was 41.1%; in assay [2], 86.2%; in assay [3] it was 27.1%; in assay [4], -19.4% (active); in assay [5], 11.9%; in assay [6] it was -45.7% (active). For the same molecule, the growth is 75.8% in assay [7] and 46% in assay [8].
Turning to `O=S(=O)(Cc1ccccc1)c1nc2ccccc2s1`, the growth is 76.4% in assay [1]; 35.8% in assay [2]; 49% in assay [3]; 26.3% in assay [4]; 30.5% in assay [5]; 9.47% (active) in assay [6]. The growth is 103% in assay [7] and 93% in assay [8].
Take `Clc1ccc(/C=C/c2nc(Nc3ccc(Cl)cc3)c3ccccc3n2)cc1`: the growth in assay [1] was 91.2%; in assay [2] it was 107%; in assay [3], 109%; in assay [4] it was 103%; in assay [5] it was 80.9%; in assay [6], 99.1%. The growth is 106% in assay [7] and 109% in assay [8].
As to `C#CC[C@H](N)C(=O)O`, the growth in assay [1] was 102% [20 µM]; in assay [2], 106% [20 µM]; in assay [3], 102% [20 µM]; in assay [4], 103% [20 µM]; in assay [5] it was 91.7% [20 µM]; in assay [6], 96.3% [20 µM]. In addition, the growth in assay [7] is 116% [20 µM]; in assay [8] it was 105% [20 µM].
As to `Cc1ccc2c(n1)C(=O)C(Oc1ccc(F)cc1)=CC2=O`, the growth in assay [1] was 40%; in assay [2], 85.4%; in assay [3] it was 101%; in assay [4] it was 84.7%; in assay [5], 81.1%; in assay [6], 90.8%. For the same molecule, the values for the growth in assay [7] and in assay [8] were 108% and 101%, respectively.
Turning to `CC12CC(C#N)CCC1O2` (stereo not drawn), the growth in assay [1] was 116%; in assay [2] it was 111%; in assay [3], 121%; in assay [4], 97.3%; in assay [5], 97.9%; in assay [6] it was 108%. For the same molecule, the growth was 114% in assay [7] and 113% in assay [8].
For the molecule `COc1ccc(/C(C)=C(\c2ccc(Cl)cc2)c2ccc(OCCN3CCCC3)cc2)cc1F`, the growth in assay [1] was 50.7%; in assay [2] it was 66.3%; in assay [3], 31.6%; in assay [4], 13.3%; in assay [5] it was 9.96% (active); in assay [6], 14.3%. The results for the growth in assay [7] and in assay [8] were 18.6% and 7.85% (active), respectively.
In the case of `CCCCCCCSc1ccc(C(=O)O)cc1`, the growth in assay [1] is 107%; in assay [2] it was 112%; in assay [3], 96%; in assay [4], 105%; in assay [5] it was 84.3%; in assay [6], 99.3%. Besides, the values for the growth in assay [7] and in assay [8] were 114% and 116%, respectively.
With `COc1ccc(/C(C)=C(\c2ccc(Cl)cc2)c2ccc(OCCN3CCCCC3)cc2)cc1F`, the growth in assay [1] was 47.4%; in assay [2] it was 60.7%; in assay [3], 37%; in assay [4] it was 22.1%; in assay [5] it was 15%; in assay [6], 19.7%. Besides, the growth in assay [7] was 25.2%; in assay [8] it was 18.7%.
`O=[N+]([O-])c1ccc2[nH]cc(-c3c4ccsc4cc4[nH]c5ccc([N+](=O)[O-])cc5c34)c2c1`: the growth in assay [1] is 7.11% (active); in assay [2] it was 24.7%; in assay [3], -27.6% (active); in assay [4], 25%; in assay [5] it was 9.14% (active); in assay [6], 2.78% (active). Besides, the results for the growth in assay [7] and in assay [8] were 7.3% (active) and 3.79% (active), respectively.
`N=C(N)c1ccc(-c2ccc(-c3ccc(Cl)c(Cl)c3)o2)cc1`: the growth in assay [1] is 64.3%; in assay [2], 90%; in assay [3], -42.1% (active); in assay [4], -73.6% (active); in assay [5] it was -68.9% (active); in assay [6] it was -83% (active). For the same molecule, the growth in assay [7] is -75.7% (active); in assay [8], -84.2% (active).
Regarding `CCn1c(Sc2nnc(NC(=O)CSC(=S)N3CCCCC3)s2)nc2c1c(=O)n(C)c(=O)n2C`, the growth is 86.9% in assay [1]; 79.7% in assay [2]; 6.74% (active) in assay [3]; 61.8% in assay [4]; 91.9% in assay [5]; 87.7% in assay [6]. The growth was 81.9% in assay [7] and 64.2% in assay [8].
As to `N#C/C=C(\c1ccc([N+](=O)[O-])cc1)n1nnc2cc(Cl)c(Cl)cc21`, the growth was 28.5% in assay [1]; 33.7% in assay [2]; 7.64% (active) in assay [3]; -34.8% (active) in assay [4]; 1.7% (active) in assay [5]; -52.7% (active) in assay [6]. Further, the values for the growth in assay [7] and in assay [8] were 19.9% and -81.1% (active), respectively.
As for `Cn1ccnc1C(=O)/C=C/c1ccc(C(=O)Nc2ccc(S(F)(F)(F)(F)F)cc2)cc1`, the growth in assay [1] was 27.8%; in assay [2] it was 39.6%; in assay [3] it was 39.2%; in assay [4], 12.5%; in assay [5], 12.5%; in assay [6] it was 3.62% (active). Moreover, the growth in assay [7] was 5.66% (active); in assay [8], 16.6%.
Regarding `COc1c(C)cnc(CSc2nc(-c3ccc(C)cc3)cn2-c2ccc(Cl)cc2)c1C`, the growth in assay [1] is 88.1%; in assay [2], 102%; in assay [3], 110%; in assay [4], 100%; in assay [5], 102%; in assay [6], 79.8%. Besides, the growth in assay [7] is 106%; in assay [8] it was 105%.
In the case of `Cc1c2c(cn1Cc1ccccc1)CCc1cn(C)nc1-2`, the growth in assay [1] is 87.9%; in assay [2] it was 74.4%; in assay [3] it was 104%; in assay [4], 109%; in assay [5] it was 85.2%; in assay [6] it was 74.3%. For the same molecule, the growth in assay [7] is 97.6%; in assay [8], 99.9%.
Regarding `CN1C[C@@H](c2ccc(Cl)cc2)[C@]2(NC(=S)N(c3ccc(F)c(Cl)c3)C2=O)[C@@]12C(=O)NC1C=CC(Cl)=C[C@H]12` (stereo partly drawn), the growth is 21% in assay [1]; 21.6% in assay [2]; 56.8% in assay [3]; 62.2% in assay [4]; 18% in assay [5]; -49% (active) in assay [6]. The growth is 77.8% in assay [7] and 55% in assay [8].
As to `CCCCN1CCN(c2ccc3nc(-c4ccc5nc(-c6ccc(OCC)c(OCC)c6)[nH]c5c4)[nH]c3c2)CC1`, the growth in assay [1] was 39.9%; in assay [2], -23% (active); in assay [3], -41.2% (active); in assay [4], -80.3% (active); in assay [5] it was -69.6% (active); in assay [6] it was -79.7% (active). The growth is -80.4% (active) in assay [7] and -65.6% (active) in assay [8].
